Source: the supplement of paper PMC10412459

System: K562 SF3B1 K700E vs K562 SF3B1 WT
Assay: surviving fraction ratio K562 SF3B1 K700E / K562 SF3B1 WT (each relative to DMSO); higher = less selective killing of SF3B1 K700E cells
Details: 5 days
How it was run: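 Each value is the mutant-to-wild-type ratio of surviving fractions, with both fractions normalised to DMSO and viability read by CellTiter-Glo. Isogenic K562 cells with an engineered mutant allele and their matched wild-type counterparts were seeded at 250 cells per well in 384-well plates. After 24 h, an in-house 80-compound library was added at 0.5, 1, 5, 10, 50, 100, 500 and 1,000 nM, followed by 5 d of continuous culture.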

CCC1=C[C@@H]2CN(C1)Cc1c([nH]c3ccccc13)[C@@](C(=O)OC)(c1cc3c(cc1OC)N(C)[C@H]1[C@@](O)(C(=O)OC)[C@H](OC(C)=O)[C@]4(CC)C=CCN5CC[C@]31[C@@H]54)C2 [vinorelbine]
surviving fraction ratio K562 SF3B1 K700E / K562 SF3B1 WT (0.5nM): 1.02
surviving fraction ratio K562 SF3B1 K700E / K562 SF3B1 WT (1nM): 0.921
surviving fraction ratio K562 SF3B1 K700E / K562 SF3B1 WT (5nM): 0.475
surviving fraction ratio K562 SF3B1 K700E / K562 SF3B1 WT (10nM): 0.385
surviving fraction ratio K562 SF3B1 K700E / K562 SF3B1 WT (50nM): 1.53
surviving fraction ratio K562 SF3B1 K700E / K562 SF3B1 WT (100nM): 1.9
surviving fraction ratio K562 SF3B1 K700E / K562 SF3B1 WT (500nM): 1.97
surviving fraction ratio K562 SF3B1 K700E / K562 SF3B1 WT (1000nM): 1.89

CCN(CC)CCCCNc1ncc2cc(-c3cc(OC)cc(OC)c3)c(NC(=O)NC(C)(C)C)nc2n1
surviving fraction ratio K562 SF3B1 K700E / K562 SF3B1 WT (0.5nM): 1.15
surviving fraction ratio K562 SF3B1 K700E / K562 SF3B1 WT (1nM): 1.03
surviving fraction ratio K562 SF3B1 K700E / K562 SF3B1 WT (5nM): 0.942
surviving fraction ratio K562 SF3B1 K700E / K562 SF3B1 WT (10nM): 0.926
surviving fraction ratio K562 SF3B1 K700E / K562 SF3B1 WT (50nM): 0.901
surviving fraction ratio K562 SF3B1 K700E / K562 SF3B1 WT (100nM): 1.09
surviving fraction ratio K562 SF3B1 K700E / K562 SF3B1 WT (500nM): 0.957
surviving fraction ratio K562 SF3B1 K700E / K562 SF3B1 WT (1000nM): 0.89

CCCCCCCCCCCCCCCC(=O)Nc1ccn([C@@H]2O[C@H](CO)[C@@H](O)[C@@H]2C#N)c(=O)n1 [sapacitabine]
surviving fraction ratio K562 SF3B1 K700E / K562 SF3B1 WT (1nM): 0.911
surviving fraction ratio K562 SF3B1 K700E / K562 SF3B1 WT (10nM): 1.11
surviving fraction ratio K562 SF3B1 K700E / K562 SF3B1 WT (100nM): 0.745
surviving fraction ratio K562 SF3B1 K700E / K562 SF3B1 WT (1000nM): 1.78

NS(=O)(=O)OC[C@@H]1C[C@@H](n2ccc3c(N[C@H]4CCc5ccccc54)ncnc32)C[C@@H]1O
surviving fraction ratio K562 SF3B1 K700E / K562 SF3B1 WT (0.5nM): 0.743
surviving fraction ratio K562 SF3B1 K700E / K562 SF3B1 WT (1nM): 0.708
surviving fraction ratio K562 SF3B1 K700E / K562 SF3B1 WT (5nM): 0.772
surviving fraction ratio K562 SF3B1 K700E / K562 SF3B1 WT (10nM): 0.687
surviving fraction ratio K562 SF3B1 K700E / K562 SF3B1 WT (50nM): 0.74
surviving fraction ratio K562 SF3B1 K700E / K562 SF3B1 WT (100nM): 1.51
surviving fraction ratio K562 SF3B1 K700E / K562 SF3B1 WT (500nM): 1.22
surviving fraction ratio K562 SF3B1 K700E / K562 SF3B1 WT (1000nM): 1.07

C[C@@H]1CN(CC(=O)Nc2ccc3c(c2)Cc2cccc(-c4cc(=O)cc(N5CCOCC5)o4)c2S3)C[C@H](C)O1
surviving fraction ratio K562 SF3B1 K700E / K562 SF3B1 WT (0.5nM): 0.976
surviving fraction ratio K562 SF3B1 K700E / K562 SF3B1 WT (1nM): 1.04
surviving fraction ratio K562 SF3B1 K700E / K562 SF3B1 WT (5nM): 0.887
surviving fraction ratio K562 SF3B1 K700E / K562 SF3B1 WT (10nM): 0.896
surviving fraction ratio K562 SF3B1 K700E / K562 SF3B1 WT (50nM): 1.08
surviving fraction ratio K562 SF3B1 K700E / K562 SF3B1 WT (100nM): 0.96
surviving fraction ratio K562 SF3B1 K700E / K562 SF3B1 WT (500nM): 0.878
surviving fraction ratio K562 SF3B1 K700E / K562 SF3B1 WT (1000nM): 0.865

O=C1NC(=NCc2cccs2)S/C1=C\c1ccc2ncccc2c1
surviving fraction ratio K562 SF3B1 K700E / K562 SF3B1 WT (0.2nM): 0.909
surviving fraction ratio K562 SF3B1 K700E / K562 SF3B1 WT (0.4nM): 0.855
surviving fraction ratio K562 SF3B1 K700E / K562 SF3B1 WT (2nM): 0.878
surviving fraction ratio K562 SF3B1 K700E / K562 SF3B1 WT (4nM): 0.842
surviving fraction ratio K562 SF3B1 K700E / K562 SF3B1 WT (20nM): 1.02
surviving fraction ratio K562 SF3B1 K700E / K562 SF3B1 WT (40nM): 0.921
surviving fraction ratio K562 SF3B1 K700E / K562 SF3B1 WT (200nM): 0.844
surviving fraction ratio K562 SF3B1 K700E / K562 SF3B1 WT (400nM): 0.909

C[C@@H](Oc1cc(-c2cnn(C3CCNCC3)c2)cnc1N)c1c(Cl)ccc(F)c1Cl
surviving fraction ratio K562 SF3B1 K700E / K562 SF3B1 WT (0.5nM): 0.965
surviving fraction ratio K562 SF3B1 K700E / K562 SF3B1 WT (1nM): 1.06
surviving fraction ratio K562 SF3B1 K700E / K562 SF3B1 WT (5nM): 0.847
surviving fraction ratio K562 SF3B1 K700E / K562 SF3B1 WT (10nM): 0.861
surviving fraction ratio K562 SF3B1 K700E / K562 SF3B1 WT (50nM): 0.652
surviving fraction ratio K562 SF3B1 K700E / K562 SF3B1 WT (100nM): 0.542
surviving fraction ratio K562 SF3B1 K700E / K562 SF3B1 WT (500nM): 1.17
surviving fraction ratio K562 SF3B1 K700E / K562 SF3B1 WT (1000nM): 1.06

CNCc1ccc(-c2[nH]c3cc(F)cc4c3c2CCNC4=O)cc1
surviving fraction ratio K562 SF3B1 K700E / K562 SF3B1 WT (0.5nM): 0.834
surviving fraction ratio K562 SF3B1 K700E / K562 SF3B1 WT (1nM): 0.856
surviving fraction ratio K562 SF3B1 K700E / K562 SF3B1 WT (5nM): 0.825
surviving fraction ratio K562 SF3B1 K700E / K562 SF3B1 WT (10nM): 0.831
surviving fraction ratio K562 SF3B1 K700E / K562 SF3B1 WT (50nM): 0.897
surviving fraction ratio K562 SF3B1 K700E / K562 SF3B1 WT (100nM): 0.794
surviving fraction ratio K562 SF3B1 K700E / K562 SF3B1 WT (500nM): 0.847
surviving fraction ratio K562 SF3B1 K700E / K562 SF3B1 WT (1000nM): 0.711

CC(=O)O[C@H]1C(=O)[C@@]2(C)[C@H]([C@H](OC(=O)c3ccccc3)[C@]3(O)C[C@H](OC(=O)[C@H](O)[C@@H](NC(=O)c4ccccc4)c4ccccc4)C(C)=C1C3(C)C)[C@]1(OC(C)=O)CO[C@@H]1C[C@@H]2O [paclitaxel]
surviving fraction ratio K562 SF3B1 K700E / K562 SF3B1 WT (0.5nM): 0.866
surviving fraction ratio K562 SF3B1 K700E / K562 SF3B1 WT (1nM): 0.99
surviving fraction ratio K562 SF3B1 K700E / K562 SF3B1 WT (5nM): 0.864
surviving fraction ratio K562 SF3B1 K700E / K562 SF3B1 WT (10nM): 1.42
surviving fraction ratio K562 SF3B1 K700E / K562 SF3B1 WT (50nM): 2.44
surviving fraction ratio K562 SF3B1 K700E / K562 SF3B1 WT (100nM): 2.46
surviving fraction ratio K562 SF3B1 K700E / K562 SF3B1 WT (500nM): 3
surviving fraction ratio K562 SF3B1 K700E / K562 SF3B1 WT (1000nM): 2.44
